Reference: paper PMC4552634, “A New Set of Chemical Starting Points with Plasmodium falciparum Transmission-Blocking Potential for Antimalarial Drug Discovery” (PLoS ONE, 2015)
About 3,200 (25%) of roughly 13,000 compounds showed an effect of 50% or more. The list shows a part of the results.

Each molecule was assayed on P. falciparum stage V gametocytes. Settings: 48 h, 5 µM; inhibitor.
Set-up: BacTiter-Glo ATP luminescence viability of purified stage V gametocytes in 384-well plates, per cent inhibition versus DMSO

| Structure (SMILES) | % Inhibition [%] |
| --- | --- |
| COc1ccccc1CCNc1ncnc2c1[nH]c1ccc(F)cc12 [TCMDC-124556] | 39.14 |
| CC(C)C(C)(C#N)NC(=O)CSc1nc2ccc([N+](=O)[O-])cc2s1 (centres unmarked) [TCMDC-123610] | 79.56 |
| N#Cc1ccc(CN2CCCN(Cc3cccc(NC(=O)c4ccc(Cl)c(Cl)c4)c3)CC2)cc1 [TCMDC-141823] | -56.24 |
| CCCc1ccc(S(=O)(=O)NC2CCN(C(=O)Nc3ccc(I)cc3)CC2)cc1 [TCMDC-139436] | 4.903 |
| COc1ccccc1CNc1ccnc(NCCc2cccc(C(F)(F)F)c2)n1 [TCMDC-135117] | 62.08 |
| CCCn1c(Sc2ccc(C#N)c([N+](=O)[O-])c2)nnc1-c1cc(OC)cc(OC)c1 [TCMDC-135577] | 43.88 |
| Cc1cc(C2CCN(CCCCNC(=O)c3ccc(-c4ccc(C(F)(F)F)cc4)cc3)CC2)c(C)cc1OCC#N [TCMDC-138799] | 37.57 |
| CN1CCC(N(C)C(=O)C=Cc2cn(-c3ccccc3)nc2-c2cc3ccccc3o2)CC1 [TCMDC-124569] | 79.49 |
| N#Cc1cccc(Nc2nccc(NCC(O)c3ccc(C(F)(F)F)cc3)n2)c1 (stereo not drawn) [TCMDC-136590] | 5.433 |
| N#Cc1ccc(NC(=O)NC2CCN(CCCCCNC(=O)/C=C/c3ccc(Cl)c(Cl)c3)CC2)cc1 [TCMDC-135705] | -23.68 |
| O=C(Nc1cccc(-c2cccc(-c3nc4ccccc4[nH]3)c2)c1)Nc1ccc2c(c1)OCO2 [TCMDC-133167] | 2.88 |
| Cc1ccc(NC(=O)c2ccc(N3CCC(c4ccccc4C)CC3)nc2)cc1 [TCMDC-134594] | 8.038 |
| O=C(NC(Nc1ccc([N+](=O)[O-])cc1)C(Cl)(Cl)Cl)c1ccc(Cl)cc1 (stereo not drawn) [TCMDC-125818] | 63.58 |
| FC(F)(F)c1cnc(Sc2nnc(-c3ccco3)o2)c(Cl)c1 [TCMDC-125006] | -49.8 |
| CCOc1cc(Cc2cnc(N)nc2N)cc(Br)c1OC [TCMDC-137721] | -8.107 |
| CC(C)C(=O)NC(NC(=S)Nc1ccc(Br)cc1)C(Cl)(Cl)Cl (centres unmarked) [TCMDC-124131] | 29.56 |
| CCOc1ccccc1CCNCC1CCN(CC2CCCCC2)CC1 [TCMDC-141347] | 95.36 |
| O=C(Nc1cccc(C2=NCCCN2)c1)Nc1cccc(C2=NCCCN2)c1 [TCMDC-137203] | -4.824 |
| Nc1oc2c(CN3CCCCCC3)c(O)ccc2c(=O)c1-c1nc2ccccc2s1 [TCMDC-124554] | -27.76 |
| CCC[C@@H]([C@@H](CC(C)C)C(=O)N[C@H](C(=O)Nc1nccs1)C(C)(C)SCCNC(=O)OCC)N(O)C=O [TCMDC-137761] | 30.89 |
| CC1CCCCC1N(C)C1CCN(CCCNC(=O)C=Cc2ccccc2Cl)CC1 (centres unmarked) [TCMDC-124442] | 1.29 |
| CCCCN(CCCC)CCOc1cc2c(cc1OC)CCN2C(=O)/C=C/c1ccccc1Cl [TCMDC-141328] | 30.32 |
| O=C(/C=C/c1ccc(Cl)c(Cl)c1)NCCCCCN1CCCN(C(=O)Nc2cc(F)cc(F)c2)CC1 [TCMDC-135751] | -53.24 |
| O=C(CCCCCc1ccccc1)NC1CCC(CN2CCC(c3c[nH]c4ccccc34)CC2)CC1 (centres unmarked) [TCMDC-139952] | 95.36 |
| COc1cccc(NC(=O)Nc2ccc(Nc3nc(C)cc(N4CCCC4)n3)cc2)c1 [TCMDC-124957] | -12.57 |

| Structure (SMILES) | % Inhibition [%] |
| --- | --- |
| O=C(Nc1ccc(C(F)(F)F)cc1)c1cccc(S(=O)(=O)NCC2CCCN(CC3CCCCC3)C2)c1 (centres unmarked) [TCMDC-133673] | -19.66 |
| COc1cc(NC(=O)N2CCOC(CCN3CCC(c4ccccc4)CC3)(c3ccc(Cl)c(Cl)c3)C2)cc(OC)c1 (stereo not drawn) [TCMDC-135343] | -16.83 |
| CCc1ccccc1-c1csc(C(=O)NCC2CCN(Cc3ccc(C(C)(C)C)cc3)C2)c1 (stereo not drawn) [TCMDC-134448] | 91.94 |
| Cc1cc2c(NC(=O)NC3CCN(Cc4ccc(Cl)c(Cl)c4)CC3)cccc2cn1 [TCMDC-141771] | 11.02 |
| CC(C)(C)c1cc(C(=O)N2CCN(c3ncnc4ccsc34)CC2)n(Cc2ccccc2)n1 [TCMDC-133771] | -19.67 |
| OCC1CCN(Cc2ccc(-c3cccc(-c4nc5ccc(F)cc5[nH]4)c3)cc2)CC1 [TCMDC-133121] | 70.65 |
| CC(C)N(CCOc1ccc2c(c1)N(C(=O)Nc1cc(Br)cc(C(F)(F)F)c1)CC2)C(C)C [TCMDC-140250] | -0.9347 |
| Cc1sc(C)c(C(F)(F)F)c1CNCCCNc1cc(=O)c2ccccc2[nH]1 [TCMDC-140766] | -57.97 |
| CCCNCc1ccc(-c2ccc(CN(C(=O)c3nn(-c4ccccc4)nc3C)C3CC3)cc2)nc1 [TCMDC-141550] | 42.93 |
| CN1CCC(N2CCN(Cc3ccc(-c4ccc(-c5nc6ccc(F)cc6[nH]5)s4)cc3)CC2)CC1 [TCMDC-133859] | 93.67 |
| COc1cc(Cc2cnc(N)nc2N)ccc1OCC(=O)Nc1ccc(C)cc1 [TCMDC-138679] | 5.317 |
| CCCCCN1CCCC(CNS(=O)(=O)c2ccc(C(=O)Nc3ccc(C(F)(F)F)cc3)cc2)C1 (stereo not drawn) [TCMDC-133679] | -5.047 |
| CCN(CC)CCOC(=O)c1ccc(NC(=O)c2cc(-c3ccc(C)cc3)nc3ccccc23)cc1 [TCMDC-124019] | 1.245 |
| O=C(/C=C/c1ccc(Cl)c(Cl)c1)NCCCCN1CCCN(C(=O)Nc2ccc(F)c(Cl)c2)CC1 [TCMDC-135931] | -30.88 |
| O=C(NCc1ccccn1)C(c1cc2ccccc2o1)N1CCN(C(c2ccccc2)c2ccccc2)CC1 (stereo not drawn) [TCMDC-141024] | 9.637 |
| O=C(Nc1cccc(C(F)(F)F)c1)Nc1cc(F)c(F)cc1Cl [TCMDC-123779] | 32.47 |
| COc1ccc2ncc(F)c([C@@H](O)CN3CCC(NCc4cc5c(cn4)OCCO5)CC3)c2c1 [TCMDC-135379] | 9.097 |
| Cc1cc(C)cc(OCC(O)CN(CCN2CCOCC2)C(=O)Nc2ccc(Br)cc2)c1 (stereo not drawn) [TCMDC-141491] | 2.41 |
| COc1cc(Nc2nccc(NCC(O)c3ccc(C(F)(F)F)cc3)n2)cc(OC)c1OC (centres unmarked) [TCMDC-136589] | -6.814 |
| Cc1[nH]c(C)c(Cc2ccc(Oc3ccc(OC(F)(F)F)cc3)cc2)c(=O)c1Br [TCMDC-134530] | -23.78 |
| Cc1[nH]c(C)c(-c2ccc(OCc3ccccc3)cc2)c(=O)c1Br [TCMDC-138901] | 61.61 |
| Cc1cc(NCCC(=O)Nc2ccccc2)nc(NCCc2cccnc2)n1 [TCMDC-134880] | 47.41 |
| CN(C)CCN(C)Cc1ccc(-c2ccc(NS(=O)(=O)c3cccc4cccnc34)cc2)cc1 [TCMDC-136474] | 21.58 |
| COc1cc(C(=O)NCCCN2CCN(c3cccc(Cl)c3)CC2)ccc1-c1cc2cc(Cl)c(Cl)cc2[nH]1 [TCMDC-139622] | 6.24 |
| CN(Cc1ccccc1)C1CCN(c2cc(NC(=O)c3cccc(F)c3)ccn2)CC1 [TCMDC-135000] | -5.844 |

| Structure (SMILES) | % Inhibition [%] |
| --- | --- |
| CNC(=O)c1cnc(Nc2ccc(N3CCN(C)CC3)cc2)nc1Nc1ccccc1OC [TCMDC-141382] | -26.7 |
| CCCCCCNc1cc(C)nc2ccc(OC)cc12.Cl [TCMDC-137623] | -4.593 |
| O=C(Nc1ccc(OC2CCN(Cc3ccc(F)cc3)C2)c(Cl)c1)c1ccco1 (stereo not drawn) [TCMDC-133761] | 61.05 |
| Cc1nc(Nc2ccc(F)cc2)nc(N2CCc3ccccc3[C@@H]2C)c1C [TCMDC-141073] | -42.65 |
| COc1ccccc1Cn1ccnc1SCC(=O)Nc1cccc(C(F)(F)F)c1 [TCMDC-124737] | -18.32 |
| CCCC(CNCc1ccc(Cl)c(C(F)(F)F)c1)CNc1nc2ccncc2[nH]1 (centres unmarked) [TCMDC-141057] | 56.14 |
| Cc1cc(C)c(S(=O)(=O)N2CCCCC(c3cccc(C(F)(F)F)c3)=N2)c(C)c1 [TCMDC-134550] | -57.26 |
| O=C(NCc1ccc(F)cc1)Nc1ccc(-c2cccc(-c3nc4ccc(F)cc4[nH]3)c2)cc1 [TCMDC-133304] | -35.38 |
| O=C(C=Cc1ccc(Cl)c(Cl)c1)NCCCCCN1CCC(CCCNS(=O)(=O)c2ccc(Br)cc2)CC1 [TCMDC-139590] | 106.1 |
| Cc1cc(=O)c(-c2ccc(Oc3ccc(OC(F)(F)F)cc3)cc2)c(C)[nH]1 [TCMDC-137390] | 34.7 |
| CCOc1ccc(-c2nonc2NC(=O)c2cccs2)cc1OCC [TCMDC-125207] | 83.06 |
| O=C(NC1CCN(Cc2ccsc2)CC1)c1ccc(-c2cccc(C(F)(F)F)c2)s1 [TCMDC-134366] | 17.83 |
| c1ccc2[nH]c(-c3ccc(-c4ccc(CN5CCCCC5)cc4)cc3)nc2c1 [TCMDC-133906] | 32.64 |
| COc1ccc(OCC(O)CN(Cc2ccccc2OC)C(=O)Nc2ccc(Br)cc2)cc1 (centres unmarked) [TCMDC-141494] | 25.96 |
| Cc1ccc(NC(=O)Nc2ccc(Cl)c(C(F)(F)F)c2)cc1-c1ccc(C(=O)NCCN2CCOCC2)cc1 [TCMDC-133589] | 4.722 |
| CCOC(=O)c1ccc(COc2ccc(C)nc2)cc1 [TCMDC-131377] | 0.9057 |
| CC(=O)OCCN1C(=O)c2ccc3c4c(ccc(c24)C1=O)C(=O)N(CCOC(C)=O)C3=O [TCMDC-123488] | 10.44 |
| Cn1c(NC2=NC3(c4ccccn4)N=C(Nc4nc5ccccc5n4C)NC3(c3ccccn3)N2)nc2ccccc21 (stereo not drawn) [TCMDC-139096] | 50.49 |
| COc1cc(OC)c(NC(=O)Nc2ccnc3ccccc23)cc1Cl [TCMDC-139463] | 15 |
| O=C1CSc2ccc(CNC3CCN(CCc4c(F)cnc5ccc(F)cc45)CC3)nc2N1 [TCMDC-135095] | -0.4072 |
| Cc1cc2c(cc1C(F)(F)F)N(C(=O)Nc1ccc(C(=O)NCCN3CCCC3)cc1)CC2 [TCMDC-139870] | 3.174 |
| CN1CCN(c2ccc(Cl)cc2NC(=O)C2COc3ccccc3O2)CC1 (centres unmarked) [TCMDC-124321] | 9.444 |
| c1ccc2c(c1)CN(CC1CC1)CC1(CCN(Cc3c[nH]c4cnccc34)CC1)O2 [TCMDC-133375] | -19.67 |
| COc1ccc2nccc([C@@H](O)CN3CCC(NCCOc4ccc(F)cc4F)CC3)c2c1 [TCMDC-140645] | 94.72 |
